From PubChem BioAssay AID1159580 (chemical genetic matrix, 2015)
Where “and” joins values, the source holds several entries; their conditions need not be identical. Equal values may be shown once. Hit rate of the full screen: of about 5,500 compounds, about 2,000 (36%) were called active. Inconclusive results (about 18%) are left out. Rule as the data show it: active = normalized growth mostly below about 0.91 (no sharp cut-off); inconclusive = no clear call, values can overlap the other calls; inactive = mostly above about 0.92. The list shows a part of the results.

Test: chemical genetic growth profiling, strain panel (AID 1159580);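 also: tested at 20 µM; growth read once vehicle control cultures reached saturation at 30 °C; 1 = growth at the plate median or of vehicle wells; lower values mean less growth of the strain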
Settings: S. cerevisiae deletion strains, growth OD

Measured: normalized growth

C[CH2][Hg][S]c1ccccc1C(=O)O
active: locus YAL013W, strain DEP1, stronger effect = lower value 0.0571 | locus YAL021C, strain ccr4, stronger effect = lower value 0.0644 | locus YAL026C, strain drs2, stronger effect = lower value 0.0601 | locus YAL030W, strain snc1, stronger effect = lower value 0.0549 | locus YBL061C, strain skt5, stronger effect = lower value 0.0584 | locus YBR009C, strain hhf1, stronger effect = lower value 0.0625 | locus YBR021W, strain FUR4, stronger effect = lower value 0.0826 | locus YBR023C, strain chs3, stronger effect = lower value 0.0607 | locus YBR171W, strain sec66, stronger effect = lower value 0.0719 | locus YBR229C, strain ROT2, stronger effect = lower value 0.0466 | locus YBR231C, strain swc5, stronger effect = lower value 0.0602 | locus YBR279W, strain paf1, stronger effect = lower value 0.0565 | locus YCL011C, strain gbp2, stronger effect = lower value 0.0545 | locus YCL016C, strain dcc1, stronger effect = lower value 0.0628 | locus YCL029C, strain bik1, stronger effect = lower value 0.0644 | locus YCL061C, strain MRC1, stronger effect = lower value 0.0624 | locus YCL069W, strain vba3, stronger effect = lower value 0.0582 | locus YCR088W, strain abp1, stronger effect = lower value 0.0571 | locus YDL005C, strain med2, stronger effect = lower value 0.0718 | locus YDL035C, strain GPR1, stronger effect = lower value 0.0506 | locus YDL040C, strain nat1, stronger effect = lower value 0.0559 | locus YDL074C, strain BRE1, stronger effect = lower value 0.0797 | locus YDL101C, strain DUN1, stronger effect = lower value 0.0547 | locus YDL134C, strain PPH21, stronger effect = lower value 0.0487 | locus YDL185W, strain tfp1, stronger effect = lower value 0.056 | locus YDL192W, strain arf1, stronger effect = lower value 0.0586 | locus YDR001C, strain nth1, stronger effect = lower value 0.0548 | locus YDR069C, strain doa4, stronger effect = lower value 0.0614 | locus YDR101C, strain arx1, stronger effect = lower value 0.0572 | locus YDR137W, strain rgp1, stronger effect = lower value 0.0826 | locus YDR150W, strain NUM1, stronger effect = lower value 0.058 | locus YDR159W, strain sac3, stronger effect = lower value 0.0891 | locus YDR162C, strain NBP2, stronger effect = lower value 0.0541 | locus YDR195W, strain ref2 0.117 | locus YDR297W, strain sur2, stronger effect = lower value 0.0559 | locus YDR318W, strain mcm21, stronger effect = lower value 0.0596 | locus YDR334W, strain swr1, stronger effect = lower value 0.06 | locus YDR335W, strain msn5, stronger effect = lower value 0.0577 | locus YDR388W, stronger effect = lower value 0.0549 | locus YDR392W, strain spt3, stronger effect = lower value 0.0928 | locus YDR502C, strain sam2, stronger effect = lower value 0.0576 | locus YEL003W, strain gim4, stronger effect = lower value 0.0526 | locus YEL037C, strain rad23, stronger effect = lower value 0.0545 | locus YEL061C, strain CIN8 (second series), stronger effect = lower value 0.058 | locus YEL061C, strain CIN8, stronger effect = lower value 0.0473 | locus YER015W, strain faa2, stronger effect = lower value 0.0585 | locus YER016W, strain bim1, stronger effect = lower value 0.059 | locus YER110C, stronger effect = lower value 0.0716 | locus YER111C, strain swi4, stronger effect = lower value 0.0734 | locus YER155C, strain BEM2 (second series), stronger effect = lower value 0.0849 | locus YER155C, strain BEM2, stronger effect = lower value 0.0624 | locus YER167W, strain BCK2, stronger effect = lower value 0.0502 | locus YFR010W, strain ubp6, stronger effect = lower value 0.0647 | locus YGL078C, strain dbp3, stronger effect = lower value 0.0538 | locus YGL086W, strain mad1, stronger effect = lower value 0.0535 | locus YGL167C, strain pmr1, stronger effect = lower value 0.0714 | locus YGL173C, strain kem1, stronger effect = lower value 0.0663 | locus YGL227W, strain vid30, stronger effect = lower value 0.059 | locus YGL240W, strain doc1, stronger effect = lower value 0.0734 | locus YGL248W, strain PDE1, stronger effect = lower value 0.0448 | locus YGL253W, strain hxk2, stronger effect = lower value 0.0514 | locus YGR078C, strain PAC10, stronger effect = lower value 0.0492 | locus YGR135W, strain pre9, stronger effect = lower value 0.0647 | locus YGR229C, strain SMI1, stronger effect = lower value 0.0574 | locus YGR252W, strain gcn5, stronger effect = lower value 0.152 | locus YHR013C, strain ard1, stronger effect = lower value 0.106 | locus YHR027C, strain rpn1, stronger effect = lower value 0.0612 | locus YHR030C, strain SLT2, stronger effect = lower value 0.0498 and 0.113 | locus YHR079C, strain IRE1 (second series), stronger effect = lower value 0.0541 | locus YHR079C, strain IRE1, stronger effect = lower value 0.123 | locus YHR094C, strain hxt1, stronger effect = lower value 0.0545 | locus YHR129C, strain ARP1, stronger effect = lower value 0.0546 | locus YHR142W, strain chs7, stronger effect = lower value 0.0696 | locus YHR200W, strain rpn10, stronger effect = lower value 0.057 | locus YIL066C, strain RNR3, stronger effect = lower value 0.0505 | locus YIL073C, strain SPO22, stronger effect = lower value 0.103 | locus YIL125W, strain kgd1, stronger effect = lower value 0.0543 | locus YIR030C, strain dcg1, stronger effect = lower value 0.0568 | locus YJL092W, strain hpr5, stronger effect = lower value 0.0555 | locus YJL095W, strain BCK1 (second series), stronger effect = lower value 0.0563 | locus YJL095W, strain BCK1, stronger effect = lower value 0.0505 and 0.109 | locus YJL115W, strain asf1, stronger effect = lower value 0.0695 | locus YJL129C, strain trk1, stronger effect = lower value 0.0829 | locus YJL134W, strain LCB3, stronger effect = lower value 0.0483 | locus YJL154C, strain vps35, stronger effect = lower value 0.0588 | locus YJL164C, strain tpk1, stronger effect = lower value 0.0629 | locus YJL166W, strain qcr8, stronger effect = lower value 0.0596 | locus YJL168C, strain set2, stronger effect = lower value 0.0562 | locus YJL187C, strain SWE1 (second series), stronger effect = lower value 0.0465 | locus YJL187C, strain SWE1, stronger effect = lower value 0.0547 | locus YJR043C, strain POL32, stronger effect = lower value 0.0607 | locus YJR066W, strain TOR1, stronger effect = lower value -0.000335
